Measurements taken from PubChem BioAssay AID588502 (Sanford-Burnham Center for Chemical Genomics, 2011).
Results with a measured potency or affinity are listed apart. Values without a mark were called inactive. The rule behind the calls is not given here.

Experiment: dose response, counter-screen, biochemical, fluorescence, single-stranded RNase substrate (AID 588502)
Details: oligo substrate without MazF, fluorescence increase, 5 h

Structure (SMILES): CC1CCC(=NNS(=O)(=O)c2ccc([N+](=O)[O-])cc2)CC1 (stereo unspecified)
- EC50: > 99 µM
